# Compound activity from PubChem.
# Shown are actives, neighbours in structure and some others; about 3.5% of the full set was active somewhere.
# BoNT-A LC inh2 = inhibitors of Botulinum neurotoxin A light chain protease; inhibition, % at 10 µM; multiplex microsphere protease substrate cleavage, flow cytometry; 360,000 compounds, 0.17% hits
# Anthrax LF prot = inhibitors of Bacillus anthracis lethal factor protease; P15917; multiplex microsphere protease cleavage assay, LF; inhibition, % at 10 µM; 360,000 compounds, 0.12% hits; AID 588501
# Target sequence (P15917 whole entry, looked up): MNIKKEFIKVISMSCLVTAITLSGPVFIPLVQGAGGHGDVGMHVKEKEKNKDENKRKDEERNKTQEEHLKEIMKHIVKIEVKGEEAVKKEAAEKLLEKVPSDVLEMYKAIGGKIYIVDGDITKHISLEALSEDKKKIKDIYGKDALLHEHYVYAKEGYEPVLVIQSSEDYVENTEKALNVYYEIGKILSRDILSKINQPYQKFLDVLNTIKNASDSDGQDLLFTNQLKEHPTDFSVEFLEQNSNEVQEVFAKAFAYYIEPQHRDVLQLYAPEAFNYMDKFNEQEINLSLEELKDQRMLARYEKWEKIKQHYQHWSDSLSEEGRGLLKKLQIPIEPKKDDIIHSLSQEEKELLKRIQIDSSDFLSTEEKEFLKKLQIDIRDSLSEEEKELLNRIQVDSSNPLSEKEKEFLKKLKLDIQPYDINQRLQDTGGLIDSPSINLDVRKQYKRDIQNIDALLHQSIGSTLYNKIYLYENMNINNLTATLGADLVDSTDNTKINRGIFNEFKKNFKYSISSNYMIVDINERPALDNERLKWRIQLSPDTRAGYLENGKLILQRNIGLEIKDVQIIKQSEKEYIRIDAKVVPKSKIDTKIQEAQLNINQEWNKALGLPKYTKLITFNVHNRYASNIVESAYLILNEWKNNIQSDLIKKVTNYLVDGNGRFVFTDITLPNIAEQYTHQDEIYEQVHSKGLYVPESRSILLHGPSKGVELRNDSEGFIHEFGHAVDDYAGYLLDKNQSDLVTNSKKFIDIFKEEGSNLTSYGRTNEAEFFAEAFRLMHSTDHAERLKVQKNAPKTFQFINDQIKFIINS
# Vc quorum ag = quorum light induction in luxS cqsA deficient V. cholerae. AID 588436. V. cholerae BH1578 lux reporter, luminescence, 6 h. 350,000 compounds, 0.16% hits. activation, % at 18.7 µM; in the data active = activation mostly above about 9.7%, no sharp cut-off; inconclusive = no clear call, values can overlap the other calls; inactive = mostly below about 3.7%
# Bead autofluor = compound fluorescence in toxin protease inhibitor counterscreen; 360,000 compounds, 3.1% hits; compound autofluorescence counterscreen, microsphere flow cytometry; stronger effect = higher value; fluorescence intensity (test concentration not listed); in the data active = fluorescence intensity above about 16000; inconclusive = no clear call, values can overlap the other calls
# BoNT-F LC inh = blocks Botulinum neurotoxin F light chain protease; Multiplex microsphere protease cleavage assay, flow cytometry; inhibition, % at 10 µM; 360,000 compounds, 0.22% hits; AID 588497; in the data active = inhibition above about 35%, passing the limit was not always enough; inconclusive = no clear call, values can overlap the other calls
# A number is an active result; – = inactive; ? = inconclusive; · = no result shown; + = active, no number. Rule as the data show it, unless noted: active = inhibition above about 30%; inconclusive = no clear call, values can overlap the other calls; inactive = below that.
SMILES,BoNT-A LC inh2,Anthrax LF prot,Vc quorum ag,Bead autofluor,BoNT-F LC inh
Cc1ccc(CN2CCN(C3CCOCC3)CC2CCO)cc1 (stereo not drawn),–,–,–,–,–
CC1(C)NC(=O)N(c2ccc([N+](=O)[O-])c(C(F)(F)F)c2)C1=O,–,–,–,–,–
CN(C(=O)c1nn(C)c2c1CS(=O)(=O)c1ccccc1-2)c1cccc(Cl)c1,–,–,–,–,–
CC(C)OC(=O)CSc1nnc(-c2ccc(Cl)cc2Cl)n1N,–,–,–,22841,–
CC(C)C(c1nnnn1C1CCCC1)N(C)C1CCCCC1 (stereo not drawn),?,–,–,20923,–
COCc1nnc(NC(=O)CCCCCN2C(=O)c3ccccc3C2=O)s1,–,–,–,–,–
COc1cccc(C(=O)NCc2nnc(SCC(=O)Nc3nccs3)n2-c2cccc(C)c2)c1,–,–,–,16987,–
CCOC(=O)c1cc2c(n(-c3ccccc3)c1=O)CC(C)(C)CC2=O,–,–,–,25220,–
Cc1cc(Cl)c(S(=O)(=O)N2CCCC2)cc1OCC(=O)NC1CCCCC1,?,–,–,20066,–
COc1ccc(CNC(=O)CSc2nnc(C)s2)cc1,?,–,–,19126,–
COc1ccc(-c2nn3c(C4CCCCC4)nnc3s2)cc1OC,–,–,–,16665,–
Fc1cnc(N2CCc3ccccc32)nc1N1CCc2ccccc21,–,–,–,16473,–
C=CCn1c(SCC(=O)Nc2ccc(N3CCOCC3)cc2)nc2ccccc2c1=O,–,–,–,–,–
CN1C[C@@H]2[C@@H]3C(=O)N(C)C(=O)[C@@H]3[C@](Cc3ccccc3)(C1=O)N2C(=O)c1ccc(F)cc1,–,–,–,–,–
Cc1ccc(P(=O)(CC(=O)O)c2ccc(C)cc2)cc1,–,–,–,24105,–
O=C(CCN1C(=O)C2C3CCC(C3)C2C1=O)OCC(=O)c1ccc(Cl)cc1 (stereo not drawn),?,?,–,–,?
COC(=O)c1ccc(Cn2cc(C(F)(F)F)cc([N+](=O)[O-])c2=O)cc1,–,–,+,–,–
CCn1c(CSc2nc3ccccc3s2)nnc1SCC(=O)c1ccc2c(c1)OCCO2,–,–,–,–,–
CC1CCN(c2ccccc2NC(=S)NC(=O)C(C)(C)C)CC1,–,–,–,–,–
COc1ccc(/C=N/NC(=O)c2cc(C34CC5CC(CC(C5)C3)C4)[nH]n2)cc1OC,–,–,–,–,39.6
CC(C)CCn1c(CN2CCN(Cc3ccccc3)CC2)nc2c1c(=O)[nH]c(=O)n2C,–,–,–,22665,–
COc1cc(Br)c(C(C)NC(=O)c2ccccc2)cc1OC (stereo not drawn),–,–,–,21305,–
COc1cccc(N(CC(=O)N2CCCCCC2)S(C)(=O)=O)c1,–,–,–,–,?
O=C(CSc1nnc(SCc2cccc3ccccc23)s1)c1ccc2c(c1)OCO2,–,–,–,19293,–
Cn1nc(-c2ccc(Cl)cc2)cc1NC(=O)CSCC(=O)O,·,·,–,·,·
SMILES,BoNT-A LC inh2,Anthrax LF prot,Vc quorum ag,Bead autofluor,BoNT-F LC inh
NS(=O)(=O)c1ccc(CNC(=O)c2cc(-c3cccnc3)nc3ccc(Br)cc23)cc1,–,–,·,–,–
CCC(Sc1nc2sc(C(=O)OC)c(C)c2c(=O)n1N)C(=O)N(CC)CC (stereo not drawn),–,–,–,21202,–
Cc1ccc(NC(=O)c2cc(S(=O)(=O)c3ccccc3)ccc2Cl)cc1,–,–,–,–,–
CC1CCN(CC(=O)N2CCN(c3ccccc3)CC2)CC1,–,–,–,–,–
O=C(c1cc(-c2ccncc2)nc2ccccc12)N1CCN(c2ccccn2)CC1,–,–,–,17502,–
O=C(Cn1nnc(-c2cccs2)n1)N1CCc2ccccc2C1,–,–,–,21633,–
CCCn1c(O)c(/C=C2\C=NN=C2c2ccccc2)sc1=S,–,–,–,25085,–
CCCCn1c(O)c(C(C)=Nc2ccc(OCC)cc2)c(=O)[nH]c1=O,–,–,·,–,–
CCCCOc1ccc(OCCSc2nc3ccccc3n2CC(=O)O)cc1,–,–,–,–,?
COc1cc(CN2CCNC(=O)C2CC(=O)N(C)CCC2CCOCC2)cc(OC)c1 (stereo not drawn),–,–,–,–,–
COc1ccccc1OCc1nnc(SCCN2CCOCC2)o1,?,–,–,22558,–
COC(=O)COn1c(-n2nc(C)cc2C)nc2ccccc2c1=O,–,–,–,22312,–
CN(CC(=O)c1c(N)n(C)c(=O)n(C)c1=O)c1ccccc1,–,–,–,–,–
COc1ccc(/C=C/CN2CCCC(C(=O)c3ccc(OC)c(F)c3)C2)cc1 (stereo not drawn),–,–,–,–,–
Cc1nc2sc3c(NCc4ccco4)ncnc3c2c2c1COC(C)(C)C2,–,–,–,–,–
CCSc1ccccc1C(=O)Nc1cccnc1,?,–,–,23629,–
COc1ccc2c(c1)c1ncn(CCN3CCCC3)c(=O)c1n2C,–,–,–,21856,–
C=CCNC(=S)NNC(=O)c1cccc(Br)c1,–,–,–,–,–
Fc1ccccc1Nc1ncnc2c1nnn2Cc1ccccc1,–,–,–,–,–
Cc1c(CCO)c(=O)[nH]n1C(=O)c1ccc(F)cc1,–,–,–,23529,–
CCOC(=O)N1CCN(C(=O)CN(Cc2ccc(Cl)cc2)S(=O)(=O)c2ccc(C)cc2)CC1,–,–,–,24719,–
COc1ccc(-c2cc(C(=O)N3CCc4ccccc4C3)no2)cc1OC,–,–,–,21095,–
O=C(OCC1OC2OC3(CCCCC3)OC2C2OC3(CCCCC3)OC12)c1ccccc1 (stereo not drawn),–,–,–,–,–
O=C(c1cc(-c2cccnc2)nc2ccccc12)N1CCC2(CC1)OCCO2,–,–,–,19594,–
C=CCn1c(SCC(=O)Nc2ccccc2C)nnc1-c1ccncc1,–,–,–,–,–
SMILES,BoNT-A LC inh2,Anthrax LF prot,Vc quorum ag,Bead autofluor,BoNT-F LC inh
O=C(NCCc1ccccc1)c1nc2c(nnn2Cc2ccccc2Cl)c(=O)[nH]1,–,–,–,16657,–
COc1ccc(OC)c(NC(=O)CSc2nc3nc(C)cc(C)n3n2)c1,–,–,–,–,–
COc1ccccc1NC(=O)CSc1nc2n[nH]c(C)c2c(=N)n1-c1ccccc1Cl,–,–,–,22575,–
CC1(C)Cc2c(sc3c2c(=O)n(-c2ccc(Cl)cc2)c(=O)n3CC(N)=O)CO1,–,–,–,–,?
CCc1nnc(NS(=O)(=O)c2ccc(NC(=O)CCC(=O)OC)cc2)s1,–,–,–,–,?
COC(=O)c1ccc(Sc2ccc(C)cc2)c(N)c1,–,–,–,24100,–
Cc1nn(CC(=O)N(C)C2(C#N)CCCCC2)c(C)c1[N+](=O)[O-],·,·,–,·,·
O=C1NC2(CCCCC2)N=C1c1ccc(F)cc1,–,–,–,22118,–
CCNC(=S)NNC(=O)c1cccn(Cc2ccc(Cl)cc2Cl)c1=O,?,–,–,22212,–
CCCCn1c(O)c(C(C)=Nc2cccc(C(=O)O)c2)c(=O)[nH]c1=O,?,–,–,21668,–
CCOC(=O)C(C)Sc1ncnc2nc[nH]c12 (stereo not drawn),?,–,–,24038,–
O=C1C2CCCCN2C(=O)N1CCN1CCN(c2ccc([N+](=O)[O-])cc2)CC1 (stereo not drawn),–,–,–,–,–
COc1ccccc1OCc1nnc(SCC(=O)N2CCCC2)o1,–,–,–,–,–
CS(=O)(=O)c1ccccc1-c1nnc(NC(=O)c2ccc3ncsc3c2)o1,–,–,–,?,–
